TRHR enhancer – TRH receptor (human) allosteric enhancement. P34981. enhancement, % at 2 µM. TRHR cells, fluo-8 calcium fluorescence, EC20 TRH enhancement. 360,000 compounds, 0.66% hits; in the data active = enhancement above about 30%; also: 0% is about no effect
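TRHR-expressing cells loaded with fluo-8 calcium dye were read kinetically (ex 480/em 530) during compound addition, then stimulated with an EC20 of TRH (10 nM final). Enhancement of the Gq-mediated intracellular calcium response was scored.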
D1 antag – blocks dopamine activation of the human D1 receptor; P21728; 360,000 compounds, 3.2% hits; activity change, negative = inhibition, % at 10 µM; AID 504652; HEK293 TREx D1 cells, calcium flux, dopamine EC80; stronger effect = lower value; in the data active = activity change below about -30%; also: % is scaled to controls: 0 for no effect and ±100 for the full control effect
Target sequence (P21728 whole entry, looked up): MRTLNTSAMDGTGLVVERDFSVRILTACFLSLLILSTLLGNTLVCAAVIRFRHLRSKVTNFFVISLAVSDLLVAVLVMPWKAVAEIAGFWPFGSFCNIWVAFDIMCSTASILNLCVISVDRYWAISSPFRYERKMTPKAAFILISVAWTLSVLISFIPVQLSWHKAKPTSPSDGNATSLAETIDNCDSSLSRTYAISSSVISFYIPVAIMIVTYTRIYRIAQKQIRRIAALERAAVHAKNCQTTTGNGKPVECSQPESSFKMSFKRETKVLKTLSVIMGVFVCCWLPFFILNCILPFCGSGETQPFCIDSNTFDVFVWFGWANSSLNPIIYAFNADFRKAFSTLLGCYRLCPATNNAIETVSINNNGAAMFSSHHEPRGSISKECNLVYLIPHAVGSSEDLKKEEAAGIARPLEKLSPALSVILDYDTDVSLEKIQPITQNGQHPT
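Inducible Hek293 Trex D1 cells (tetracycline, overnight, 30 C). Calcium dye 30–90 min RT. Antagonist mode: EC80 dopamine added after 180 s compound read.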
D1 PAM – potentiators of human D1 dopamine receptor; potentiation, % at 10 µM; HEK293 TREx D1 cells, calcium flux, dopamine EC20 potentiation; AID 504651; P21728; 360,000 compounds, 0.036% hits; in the data active = potentiation above about 30%; also: 0% is about no effect
D1 ag – activates the human D1 dopamine receptor; P21728; HEK293 T-REx D1 cells, calcium flux, agonist mode; activation, % at 2 µM; AID 504660; 360,000 compounds, 1% hits; also: 0% is about no effect
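Inducible HEK293 T-REx D1 cells, force-coupled to calcium signalling, were plated at 4000 cells/well with tetracycline and held overnight at 30 C. After no-wash calcium dye loading, compound-evoked calcium rise over 180 s flagged agonists.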
TRHR ag – TRH receptor (human) agonism; P34981; AID 493084; 360,000 compounds, 0.18% hits; TRHR cells, calcium flux fluo-8, FDSS agonist mode; activation, % at 2 µM; also: 0% is about no effect
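Read-out: compound-evoked intracellular calcium rise in TRHR cells, fluo-8 dye, kinetic FDSS fluorescence at 1 s/cycle following a 10-cycle baseline. Cells cultured overnight before dye loading (30 min–1.5 h, RT).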
* hit, by the source's call; / = no result shown; ! = repeats disagree. Rows were chosen to be rich in hits. Some 4.6% of all compounds tested hit in one or more screens of this group. Rule as the data show it, unless noted: active = activation above about 30%; inactive = the rest.

SMILES	TRHR enhancer	D1 antag	D1 PAM	D1 ag	TRHR ag
COc1ccc(CN2CCN(C(=O)CCC(=O)Nc3nnc(CC(C)C)s3)CC2)cc1F	9	-20	-3	36*	0
CCN(CC)c1ccc2cc(C(N)=O)c(=N)oc2c1	1	-3	4	27	25
COc1ccc(N2CCN(C(=O)Cc3c(C(=O)O)c(C)cn3C)CC2)cc1	-2	-24	-2	-1	0
COc1ccc(OCCNC(=S)Nc2cccc3ccccc23)cc1	0	-39*	-4	3	0
CCc1nn(CC(=O)NC(C)CC)c(=O)c2cc3occc3n12 (stereo unspecified)	1	13	-3	1	1
O=C(NCc1ccco1)C1CCN(C(=O)c2cc3sccc3n2Cc2ccc(Cl)cc2)CC1	-4	5	-1	5	1
COc1ccc(C2(O)CCN(CCCCOc3ccccc3)CC2)cc1	3	-18	-17	36*	0
COc1ccccc1NS(=O)(=O)c1cccc(NC(=O)Nc2ccc(Cl)cc2)c1	4	-16	-8	15	1
N#Cc1c(C(F)(F)F)cc(-c2cccs2)nc1SCC(=O)Nc1cccc(C(F)(F)F)c1	7	-5	3	68*	26
Cc1cc(C)cc(NC(=O)C2CCCN(S(=O)(=O)c3cccc4nsnc34)C2)c1 (stereo unspecified)	-6	-9	-2	9	2
COc1ccc(N(CC(=O)N2CCCCC2)S(=O)(=O)c2ccc(OC)c(OC)c2)cc1	5	-2	-1	-2	-1
Cc1c(C(=O)NCc2ccccc2Cl)sc2nc3n(c(=O)c12)CCC3	-4	-7	-4	1	0
Cc1ccc(S(=O)(=O)N2CCN(Cc3ccco3)CC2)c(C)c1	-6	-8	38*	4	0
Cc1ccc(C2=NN(C(=O)CSc3nnnn3C)C(c3ccco3)C2)cc1 (stereo unspecified)	0	1	/	1	0
C=C(C)C1CC=C(C)/C(=N/Nc2ccccc2[N+](=O)[O-])C1 (stereo unspecified)	3	-9	2	2	0
O=c1cc(-c2ccccc2)nc(Cc2c(Cl)cccc2Cl)[nH]1	31*	30	-1	4	1
Cc1ccc2c(c1)/C(=C/c1ccccc1C)C(=O)N2	-2	-31*	0	2	-1
CCc1ccc(C2CC(=O)Nc3c2c(=O)n(C)c2ncnn32)cc1 (stereo unspecified)	-7	-39*	-6	1	-2
CCNC1=C(Cl)C(=O)c2ccccc2C1=O	-5	-36*	-3	7	-1
O=c1[nH][nH]c(-c2ccccc2)c1C=Nc1ccc(Cl)cc1	2	24	3	0	0
COc1ccccc1/C=N/NC(=O)c1c(-c2ccccc2)noc1C	-2	5	-8	-2	-2
CCOC(=O)N1CCC(Nc2c(OCC)c(=O)c2=O)CC1	3	-34*	-4	3	1
Cc1ccc2nc3c(c(Nc4ccccc4)c2c1)CCC3	5	-11	-5	1	-1
CC(C)c1ccc(NC(=O)NCc2ccccn2)cc1	-2	-34*	3	4	0
Cc1ccccc1CNC(=O)c1cc2cc(S(=O)(=O)N3CCCCC3)ccc2n1C	-2	7	-3	7	0
SMILES	TRHR enhancer	D1 antag	D1 PAM	D1 ag	TRHR ag
CN(C)CCCNS(=O)(=O)c1ccc(N2CCC(c3ccc(Cl)cc3)=N2)cc1	4	-19	-6	42*	0
Cc1ccc(C(OC(=O)c2ccco2)C(=O)NC(C)(C)C)cc1 (stereo unspecified)	0	-44*	-11	-3	-1
Cc1nc2ccc(NC(=O)CCS(=O)(=O)c3ccc(Cl)cc3)cc2s1	-1	-36*	-3	12	0
COc1ccc(C2C(C(=O)Nc3cccnc3)=C(C)Nc3nc(-c4ccc(OC)c(OC)c4)nn32)cc1 (stereo unspecified)	-1	22	0	2	0
Cc1c(CCO)c(=O)n(C)n1C(=O)c1ccc(F)cc1	-1	12	-7	5	0
Cc1cc(-c2cccs2)c2c(N)c(C(=O)c3ccc4c(c3)OCO4)sc2n1	-7	14	7	61*	18
Cc1ccccc1-c1nc(C(N)=O)c2c(n1)n(-c1ccc3c(c1)OCO3)c(=O)n2C	24	-1	2	2	0

High-throughput results (PubChem)
